ADAM10 inh = inhibitors of human ADAM10; recombinant ADAM10, EDANS/DABCYL FRET peptide cleavage, 3 h; inhibition, % at 7 µM; actives 0.62% (n = 370,000); O14672;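 active means inhibition above a per-campaign cutoff equal to the mean of compounds falling between control-based bounds plus 3 SD, cut at about 20% in these data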;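 further: 0% = DMSO wells while the 100% control is not disclosed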
ADAM17 inh = ADAM17 inhibition, QFRET primary screen | recombinant ADAM17, EDANS/DABCYL FRET peptide cleavage | inhibition, % at 6.95 µM | P78536 | actives 0.83% (n = 370,000) | AID 720648;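 active means inhibition above the mean of compounds lying between control limits plus 3 SD, set per campaign, cut at about 8.5% in these data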;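 further: 0% = DMSO-only wells as the low control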
GC-B act = GC-B (human) receptor activation; P20594; HEK293-GC-B cells, CNP EC30, cGMP TR-FRET; 0% at EC30 CNP, 100% saturating CNP; activation, % at 10 µM; actives 0.11% (n = 370,000);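 active means activation at 10 µM reaching about 35% in either raw or pattern-adjusted values, limit read from the data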
NPR1 activator = GC-A (human) enzyme activation | activation, % at 10 µM | HEK293 GC-A cells, cGMP TR-FRET, EC30 ANP; 0% at EC30 ANP, 100% saturating ANP | P16066 | actives 0.14% (n = 370,000); in the data active means activation above about 40%
ADAM10 confirm = confirmation of inhibitors of human ADAM10; shares compounds with ADAM10 inh; ADAM10 QFRET peptide cleavage, EDANS fluorescence; inhibition, % at 6.95 µM; actives 1% (n = 2,100);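 active means inhibition above about 20% chosen separately for each screening run, limit read from the data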;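 further: 0% = DMSO wells and 100% = marimastat wells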
ADAM17 counter = inhibits human ADAM17 in ADAM10 exosite counter-screen; shares compounds with ADAM10 inh; ADAM17 QFRET peptide cleavage, EDANS fluorescence; inhibition, % at 6.95 µM; actives 0.5% (n = 2,100); AID 743214;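 active means mean triplicate inhibition above the solvent-only control wells' mean plus 3 SD, cut at about 12% in these data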;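 further: 0% = DMSO wells and 100% = marimastat wells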
* hit, by the source's call; i = inactive; / = no result given. An excerpt weighted towards active compounds, which were near 1.3% of everything screened.

SMILES	ADAM10 inh	ADAM17 inh	GC-B act	NPR1 activator	ADAM10 confirm	ADAM17 counter
O=C1CC(=Nc2ccc([N+](=O)[O-])cc2)NN1c1c(Cl)cc(Cl)cc1Cl	-3.3	1.5	3.6	-6.5	/	/
CCOC(=O)COc1ccc2c(c1)c(C(C)=O)c(C)n2-c1ccc(OC)cc1	21.2*	6.8	6.3	-0.9	3.2	0.9
CC(C)(C)c1ccc(C(=O)Nc2cc(Cl)c(Cl)cc2C(=O)O)cc1	20.2*	2.1	-0.8	1.3	2.6	0.3
O=C(CC(Cc1ccccc1)C(=O)O)Nc1ccc(F)cc1 (centres undefined)	21.1*	-0.2	6.7	-0.1	-0.1	-0.4
CC(=O)Nc1ccc(S(=O)(=O)Nc2ccc3c(c2)OCCO3)cc1Cl	5.3	0.1	0.5	-1.6	/	/
CN1C2=NC(c3ccccc3)CC(=O)N2/C(=C\c2ccccc2)C1c1ccccc1C(F)(F)F (centres undefined)	1.9	-1.4	-32.0	-35.6	/	/
Nc1[nH]c(C(=O)c2ccccc2)c(-c2ccc(Cl)cc2)c1C(=O)c1c[nH]c2ccccc12	-12.2	-3.6	-7.3	-6.7	/	/
COC(=O)c1cn[nH]c1NC(=S)Nc1ccc(C)cc1Cl	10.0	2.9	3.8	4.8	/	/
Cc1ccc(S(=O)(=O)N(C)C)cc1NC(=S)NNC(=O)C1CC1	20.0*	-2.4	-1.2	4.1	0.3	-0.2
CC1=C(C(=O)N2CCCCCC2)CC(CC(=O)NCC2CCCCC2)C(=O)N1Cc1ccc(F)cc1 (centres undefined)	1.8	-3.9	-0.7	-2.1	/	/
COc1cccc(CN2C(=O)[C@H]3Cc4c([nH]c5ccccc45)C(C)(C)N3C2=O)c1	20.6*	5.5	11.3	6.6	3.1	1.5
CSc1ccccc1CNC(=O)C1(C)CCCN1CC(C)C (centres undefined)	4.7	1.9	1.2	-5.2	/	/
O=C(NC(=S)NCc1ccccc1)c1cccc(Cl)c1	20.5*	8.3	0.8	-5.1	5.6	1.5
COc1ccccc1C(=O)NC(=S)Nc1cccc2cc(O)ccc12	24.9*	5.7	-7.4	-3.3	9.1	2.6
O=C(c1cccs1)C1CCN(c2ncnc3sccc23)CC1	4.3	1.1	-7.4	-6.6	/	/
COC(=O)[C@]12C[C@H](CC(=O)NCCc3ccccc3OC)C(=O)N(CCc3ccc(OC)c(OC)c3)C1=C[C@H](COCc1ccccc1)O[C@@H]2C	20.9*	7.6	-3.6	-5.6	2.2	1.1
CC1CC(C)CN(C(=S)SCc2nc(N)nc(Nc3ccccc3)n2)C1 (centres undefined)	28.5*	7.7	-3.9	-10.3	3.8	1.2
CC(C)(C)c1ccc(-c2nnc(SCC(=O)Nc3ccc4cn[nH]c4c3)n2-c2ccc(Cl)cc2)cc1	9.6	4.2	-1.8	-3.5	/	/
C#Cc1cccc(Nc2nc(NCc3ccccc3OC)nc3ccsc23)c1	-37.9	-10.8	7.0	3.4	/	/
CCCCC(=O)N1CCCC(c2nc3c(nnn3Cc3cc(C)ccc3C)c(=O)[nH]2)C1 (centres undefined)	88.1*	-3.5	-7.3	-7.7	-0.4	0.1
CCCC/C(O)=C1\C(=O)CC(C)(C)CC1=Nc1ccc(OC)cc1	41.5*	3.4	2.6	-2.5	-0.5	0.3
O=S(=O)(c1ccccc1)N1CCN(S(=O)(=O)c2ccc(F)cc2)CC1	4.2	-4.9	3.9	-1.8	/	/
COc1cccc(CN(C)C[C@H]2OCc3cnnn3CCCC(=O)N([C@H](C)CO)C[C@@H]2C)c1	0.5	-2.6	1.5	2.2	/	/
Cc1ccc(S(=O)(=O)Nc2ccc(N=Nc3ccc(O)cc3)cc2)cc1	22.1*	2.1	-1.8	-5.2	1.9	-0.2
COc1cc(/C=N/NC(=O)c2cc(-c3cccc(OC(C)C)c3)nc3ccccc23)ccc1O	27.6*	7.2	-21.6	1.4	8.8	3.8
Cc1ccc(S(=O)(=O)Nc2cccc(C(=O)N3CCN(c4ccccc4O)CC3)c2)cc1F	20.0*	3.1	2.2	-3.5	-1.3	0.9
COc1cc(C(O)c2nc(-c3ccccc3OC)cs2)ccc1F (centres undefined)	6.8	3.1	-5.2	-1.7	/	/
CCOc1ccc(NC(=S)Nc2ccc(F)cc2)cc1	-1.6	-2.5	0.0	2.1	/	/
COc1ccc(C)cc1S(=O)(=O)N(CC(=O)Nc1ccc2c(c1)OCCO2)Cc1ccccc1	/	/	-3.5	15.2	/	/

Assay outcomes as filed in PubChem.
